Results on 38 compounds are retold here after the supplement of paper PMC10646978.

± gives the standard deviation.

For one experiment, the system named is RAW-Dual (murine macrophage reporter line). Put plainly: IRF reporter (Lucia luciferase) activity fold change vs agonist alone; higher = enhanced IRF activity. To be noted: modulator concentration 10 µM; agonist: MPLA […]. An outline of the steps: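 RAW-Dual murine macrophage reporter cells were plated at 50 000 per well in 384-well plates, pin-transferred compound to 10 μM final, and pre-incubated for 1 hour at 37 °C before a PRR agonist was added and the cells incubated overnight. NF-κB activity was read from supernatant SEAP with QUANTI-Blue at 620 nm absorbance, and IRF activity from Lucia luciferase with QUANTI-Luc by luminescence. Each signal was expressed as fold change by dividing by the mean agonist-only control on the same plate. Two replicate plates were averaged, with errors obtained by propagation.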
Turning to `COC12CC(COC(=O)c3cncc(Br)c3)CN(C)C1Cc1cn(C)c3cccc2c13` (stereo unspecified), the IRF reporter was 1.19 ± 0.16.

With `CCOC(=O)c1ccccc1-c1ccc(C=C2C(=O)NC(=O)N(c3ccccc3C)C2=O)o1`, the IRF reporter came out at 0.321 ± 0.088.

On to `c1cc2c(cc1C1OCC3C(c4ccc5c(c4)OCO5)OCC13)OCO2` (stereo unspecified), for which the IRF reporter is 1.24 ± 0.12.

On to `CCN(CC)CCNC(=O)C(O)(c1ccccc1)c1ccccc1`, for which the IRF reporter is 0.923 ± 0.23.

With `COc1cc2c(cc1OC)C1CC(=O)C(CC(C)C)CN1CC2` (stereo unspecified), the IRF reporter was found to be 0.904 ± 0.073.

With `O=C1CCC(=O)N1C1CC2CCC(C1)N2C(=O)Cc1cccc2ccccc12` (stereo unspecified), the IRF reporter turned out to be 1.16 ± 0.21.

Regarding `CCOc1cc(C=C2C(=O)NC(=O)NC2=O)ccc1OCc1c(Cl)cccc1Cl`, the IRF reporter turned out to be 1.2 ± 0.14.

Regarding `CCC1(O)C(=O)OCc2c1cc1n(c2=O)Cc2cc3ccccc3nc2-1` (stereo unspecified), the IRF reporter stood at 1.41 ± 0.24.

As to `CCC1(c2cccc(O)c2)CCCCN(C)C1.Cl` (stereo unspecified), the IRF reporter was 0.948 ± 0.21.

`CC(C)c1ccc2c(c1O)CCC1C3=C(CCC21C)C(=O)OC3` (stereo unspecified): the IRF reporter was 1.23 ± 0.26.

Take `COc1cc(OC)c(OC)cc1C=O`: the IRF reporter came out at 0.99 ± 0.22.

Consider `COc1ccc(CCNCc2ccc3ccccc3c2)cc1OC`, for which the IRF reporter amounted to 1.24 ± 0.14.

As to `COC(=O)COc1ccc(C=C2C(=O)NC(=S)N(c3cccc(Cl)c3Cl)C2=O)cc1OC`, the IRF reporter is 1.14 ± 0.12.

For `CC(C)N(CCC(C(N)=O)(c1ccccc1)c1ccccn1)C(C)C` (stereo unspecified), the IRF reporter amounted to 1.12 ± 0.13.

As for `COc1ccc(CNCCc2c[nH]c3ccccc23)c(OC)c1C`, the IRF reporter is 2.88 ± 0.25.

For `CCOC(=O)Nc1ccc(NCc2ccc(F)cc2)cc1N`, the IRF reporter stood at 1.33 ± 0.51.

For the compound `O=Cc1cn(Cc2cccc3ccccc23)c2ccccc12`, the IRF reporter came to 1.23 ± 0.25.

Consider `C1CCc2nnnn2CC1` [Prestw-162], for which the IRF reporter came to 1.03 ± 0.23.

Consider `O=C(O)COc1cc(Cl)c(Cl)cc1Cl`, for which the IRF reporter was found to be 1.46 ± 0.26.

In the case of `NC(=O)Cn1c(Cc2ccccc2Cl)nc2ccccc21`, the IRF reporter amounted to 0.99 ± 0.13.

Consider `CC(=O)CC(c1ccccc1)c1c(OC(C)=O)c2ccccc2oc1=O` (stereo unspecified), for which the IRF reporter came out at 1.14 ± 0.19.

As to `CCC1(C)CC(=O)NC(=O)C1`, the IRF reporter worked out at 1.11 ± 0.16.

In the case of `CN1C(=O)NC(=O)C(=Cc2ccc([N+](=O)[O-])s2)C1=O`, the IRF reporter came out at 0.914 ± 0.19.

For the compound `CC(C(O)c1ccccc1)N(C)C` (stereo unspecified), the IRF reporter came to 1.3 ± 0.19.

For `Cc1c(NC=C2C(=O)NC(=O)NC2=O)c(=O)n(-c2ccccc2)n1C`, the IRF reporter worked out at 1.08 ± 0.069.

Take `CCC1(c2c[nH]cn2)Cc2ccccc2C1.Cl`: the IRF reporter came out at 1.07 ± 0.081.

In the case of `CC(=O)OC1CN2CCC1CC2.Cl` (stereo unspecified), the IRF reporter was 0.862 ± 0.081.

On to `COc1ccc(CN2CCNCC2)c(OC)c1OC.Cl.Cl`, for which the IRF reporter was 1.27 ± 0.13.

Regarding `CCOc1cc(C=C2N=C(c3cccc(C)c3)OC2=O)ccc1OC(=O)Cc1ccccc1`, the IRF reporter was found to be 0.964 ± 0.12.

Regarding `CCCCCn1c(=O)c(C(=O)NCc2cccnc2)c(O)c2ccccc21`, the IRF reporter was 1.34 ± 0.12.

Regarding `CN1CC(CNC(=O)OCc2ccccc2)CC2c3cccc4c3c(cn4C)CC21` (stereo unspecified), the IRF reporter is 1.2 ± 0.18.

Regarding `CCNc1nc(Cl)nc(NC(C)C)n1`, the IRF reporter amounted to 1.49 ± 0.25.

In the case of `ClC(Cl)=C(c1ccc(Cl)cc1)c1ccc(Cl)cc1`, the IRF reporter was determined as 1.25 ± 0.12.

Consider `CC(=O)Oc1ccc(C=Cc2cc(OC(C)=O)cc(OC(C)=O)c2)cc1`, for which the IRF reporter was found to be 0.896 ± 0.093.

Regarding `COc1ccc2c(c1O)-c1c(OC)c(OC)cc3c1C(C2)N(C)CC3` (stereo unspecified), the IRF reporter turned out to be 1.45 ± 0.17.

In the case of `Cc1cccc(-n2c(C)nc3ccccc3c2=O)n1`, the IRF reporter is 0.935 ± 0.19.

In the case of `O=C1NC(=O)C(=Cc2cccn2-c2ccc(Br)cc2)C(=O)N1`, the IRF reporter stood at 0.844 ± 0.18.

As to `COc1cc(CNCCc2c[nH]c3ccccc23)cc(OC)c1O`, the IRF reporter came out at 1.56 ± 0.15.

For a further experiment the test system is unchanged. Put plainly: viability score (confluency relative to resting cells, overnight) (fraction); higher = more viable, active = viable (0.7 or more). The following applies: modulator concentration 10 µM. An outline of the steps: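 RAW-Dual macrophages in 384-well plates were treated overnight with compound at 10 μM final. IncuCyte imaging recorded confluency, and IncuCyte software built two confluency masks across every imaged well. The viability score expresses confluency relative to resting cells and was judged against a cutoff, which a compound met only if both masks exceeded 70% of resting cells.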
On to `COC12CC(COC(=O)c3cncc(Br)c3)CN(C)C1Cc1cn(C)c3cccc2c13` (stereo unspecified), for which the viability score is 1.04 (active).

For `CCOC(=O)c1ccccc1-c1ccc(C=C2C(=O)NC(=O)N(c3ccccc3C)C2=O)o1`, the viability score is 0.0805 (inactive).

On to `c1cc2c(cc1C1OCC3C(c4ccc5c(c4)OCO5)OCC13)OCO2` (stereo unspecified), for which the viability score is 1 (active).

As for `CCN(CC)CCNC(=O)C(O)(c1ccccc1)c1ccccc1`, the viability score is 0.998 (active).

For `COc1cc2c(cc1OC)C1CC(=O)C(CC(C)C)CN1CC2` (stereo unspecified), the viability score is 0.992 (active).

In the case of `O=C1CCC(=O)N1C1CC2CCC(C1)N2C(=O)Cc1cccc2ccccc12` (stereo unspecified), the viability score was 1.01 (active).

Turning to `CCOc1cc(C=C2C(=O)NC(=O)NC2=O)ccc1OCc1c(Cl)cccc1Cl`, the viability score was 1.01 (active).

With `CCC1(O)C(=O)OCc2c1cc1n(c2=O)Cc2cc3ccccc3nc2-1` (stereo unspecified), the viability score is 0.974 (active).

For the compound `CCC1(c2cccc(O)c2)CCCCN(C)C1.Cl` (stereo unspecified), the viability score was 1.01 (active).

As for `CC(C)c1ccc2c(c1O)CCC1C3=C(CCC21C)C(=O)OC3` (stereo unspecified), the viability score was 1.03 (active).

Turning to `COc1cc(OC)c(OC)cc1C=O`, the viability score is 0.992 (active).

On to `COc1ccc(CCNCc2ccc3ccccc3c2)cc1OC`, for which the viability score was 0.984 (active).

As for `COC(=O)COc1ccc(C=C2C(=O)NC(=S)N(c3cccc(Cl)c3Cl)C2=O)cc1OC`, the viability score was 1.01 (active).

In the case of `CC(C)N(CCC(C(N)=O)(c1ccccc1)c1ccccn1)C(C)C` (stereo unspecified), the viability score is 0.998 (active).

`COc1ccc(CNCCc2c[nH]c3ccccc23)c(OC)c1C`: the viability score was 0.178 (inactive).

With `CCOC(=O)Nc1ccc(NCc2ccc(F)cc2)cc1N`, the viability score was 1.01 (active).

Turning to `O=Cc1cn(Cc2cccc3ccccc23)c2ccccc12`, the viability score was 0.989 (active).

In the case of `C1CCc2nnnn2CC1` [Prestw-162], the viability score is 1.01 (active).

For `O=C(O)COc1cc(Cl)c(Cl)cc1Cl`, the viability score was 1.04 (active).

Consider `NC(=O)Cn1c(Cc2ccccc2Cl)nc2ccccc21`, for which the viability score is 0.997 (active).

In the case of `CC(=O)CC(c1ccccc1)c1c(OC(C)=O)c2ccccc2oc1=O` (stereo unspecified), the viability score is 1 (active).

With `CCC1(C)CC(=O)NC(=O)C1`, the viability score was 0.985 (active).

With `CN1C(=O)NC(=O)C(=Cc2ccc([N+](=O)[O-])s2)C1=O`, the viability score was 1 (active).

Regarding `CC(C(O)c1ccccc1)N(C)C` (stereo unspecified), the viability score was 1 (active).

Turning to `Cc1c(NC=C2C(=O)NC(=O)NC2=O)c(=O)n(-c2ccccc2)n1C`, the viability score is 1.02 (active).

As to `CCC1(c2c[nH]cn2)Cc2ccccc2C1.Cl`, the viability score is 0.976 (active).

`CC(=O)OC1CN2CCC1CC2.Cl` (stereo unspecified): the viability score was 1 (active).

Regarding `COc1ccc(CN2CCNCC2)c(OC)c1OC.Cl.Cl`, the viability score was 0.989 (active).

In the case of `CCOc1cc(C=C2N=C(c3cccc(C)c3)OC2=O)ccc1OC(=O)Cc1ccccc1`, the viability score was 1.01 (active).

Turning to `CCCCCn1c(=O)c(C(=O)NCc2cccnc2)c(O)c2ccccc21`, the viability score is 0.989 (active).

On to `CN1CC(CNC(=O)OCc2ccccc2)CC2c3cccc4c3c(cn4C)CC21` (stereo unspecified), for which the viability score is 0.997 (active).

As for `CCNc1nc(Cl)nc(NC(C)C)n1`, the viability score is 1.03 (active).

In the case of `ClC(Cl)=C(c1ccc(Cl)cc1)c1ccc(Cl)cc1`, the viability score is 0.714 (active).

Consider `CC(=O)Oc1ccc(C=Cc2cc(OC(C)=O)cc(OC(C)=O)c2)cc1`, for which the viability score was 1 (active).

Turning to `COc1ccc2c(c1O)-c1c(OC)c(OC)cc3c1C(C2)N(C)CC3` (stereo unspecified), the viability score is 1.04 (active).

Turning to `Cc1cccc(-n2c(C)nc3ccccc3c2=O)n1`, the viability score is 0.998 (active).

Turning to `O=C1NC(=O)C(=Cc2cccn2-c2ccc(Br)cc2)C(=O)N1`, the viability score was 0.997 (active).

With `COc1cc(CNCCc2c[nH]c3ccccc23)cc(OC)c1O`, the viability score was 1 (active).
